Assay results from PubChem BioAssay (NCI).
Values joined by “and” are separate entries in the source; they are usually repeats but may differ in a detail not shown here. Identical values can stand only once. About 83,000 compounds went through this panel and 20% of them were active in at least one assay; those are over-represented in the sample as a whole.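 The endpoint reported here, percent growth, reads 100 for growth as untreated, 0 for no net growth and -100 for all cells dead.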 Active and inactive are the calls of the source. Rule for the calls: active = growth percent below 10; inactive = the rest.

Assays:
Assay in all cases: NCI-60 one-dose screen, 48 h (100 = growth as untreated, 0 = no growth, -100 = all killed)
T-47D breast = conditions: 10 µM unless noted
BT-549 breast = conditions: 10 µM unless noted
MDA-MB-435 melanoma = conditions: 10 µM unless noted
SW-620 colon = conditions: 10 µM unless noted
MCF7 breast = test system: MCF7 breast
HCT-116 colon = conditions: 10 µM unless noted
HCC-2998 colon = conditions: 10 µM unless noted
KM12 colon = conditions: 10 µM unless noted

Measured: growth

Cc1cc(-c2cc(C)c(O)c(C)c2)cc(C)c1O
inactive: T-47D breast 93.7% | BT-549 breast 65.7% | SW-620 colon 77.4% | MCF7 breast; 10 µM unless noted 91.6% | HCT-116 colon 83.7% | HCC-2998 colon 92.3% | KM12 colon 72.6%
active: MDA-MB-435 melanoma 8.38%

CCc1cc(C)cc(O)c1
inactive: T-47D breast 102% | MDA-MB-435 melanoma 113% | SW-620 colon 107% | MCF7 breast; 10 µM unless noted 98.3% | HCT-116 colon 98.2% | HCC-2998 colon 104% | KM12 colon 114%

CC(=O)OC(C)C(=O)NCC(C)O (centres undefined)
inactive: BT-549 breast 111% | MDA-MB-435 melanoma 111% | SW-620 colon 94.3% | MCF7 breast; 10 µM unless noted 96.9% | HCT-116 colon 95.2% | HCC-2998 colon 99.4% | KM12 colon 102%

CCCCOC(=O)/C=C\C(=O)NC(N)=O
inactive: BT-549 breast 63.5% | MDA-MB-435 melanoma 99.4% | SW-620 colon 57.1% | MCF7 breast; 10 µM unless noted 81.1% | HCT-116 colon 80.1% | HCC-2998 colon 108% | KM12 colon 106%

CCCCCCCCCCCCCCCc1ccc(N)c(OC2OC(CO)C(O)C(O)C2O)c1 (centres undefined)
active: HCC-2998 colon 9.53%
inactive: T-47D breast 104% | BT-549 breast 54.8% | MDA-MB-435 melanoma 99.6% | SW-620 colon 98.2% | MCF7 breast; 10 µM unless noted 93.7% | HCT-116 colon 87.7% | KM12 colon 100%

O=[N+]([O-])c1cccc(SSc2cccc([N+](=O)[O-])c2)c1
inactive: T-47D breast 76.9% | BT-549 breast 101% | MDA-MB-435 melanoma 102% | SW-620 colon 109% | MCF7 breast; 10 µM unless noted 93.7% | HCT-116 colon 94% | HCC-2998 colon 108% | KM12 colon 107%

CC(=O)Nc1ccc(S(N)(=O)=O)cc1
inactive: T-47D breast 87.7% and 100% | BT-549 breast 104% | MDA-MB-435 melanoma 97.4% and 96.3% | SW-620 colon 96.7% and 104% | MCF7 breast; 10 µM unless noted 91.8% and 93.3% | HCT-116 colon 94.2% and 93.6% | HCC-2998 colon 108% | KM12 colon 109% and 108%

CCCCNc1ccc(Nc2ccccc2)cc1
inactive: T-47D breast 34% | BT-549 breast 49.7% | MDA-MB-435 melanoma 71.8% | SW-620 colon 84.3% | MCF7 breast; 10 µM unless noted 67.3% | HCT-116 colon 47.9% | HCC-2998 colon 92% | KM12 colon 66%

CC1CCC2(C(=O)O)CCC3(C)C(=CCC4C5(C)CCC(O)C(C)(C)C5CCC43C)C2C1C (centres undefined)
6.37% (active) and 85.7% (inactive): HCT-116 colon
inactive: BT-549 breast 263% and 102% | MDA-MB-435 melanoma 59.8% and 103% | SW-620 colon 15.2% and 98.2% | MCF7 breast; 10 µM 84.3% and 93.3% | KM12 colon 59.6% and 85.7%
-29% (active) and 91.4% (inactive): HCC-2998 colon
active: MCF7 breast; 100 µM -56.5% and -70%

CN(C)c1ccc(/C=C\C(=O)c2ccccc2)cc1
inactive: BT-549 breast 76.5% and 77.6% and 73.7% | MDA-MB-435 melanoma 85.3% and 38% and 25.1% | SW-620 colon 64.2% and 61.3% and 66.4% | MCF7 breast; 10 µM unless noted 50.2% and 39.2% and 45% | HCT-116 colon 75.9% and 94.2% and 59.2% | HCC-2998 colon 97.1% and 88.3% and 100% | KM12 colon 51.5% and 50.1% and 57.5%

CC1CCC(C(C)C)C(NNC(N)=O)C1 (centres undefined)
inactive: MDA-MB-435 melanoma 101% | SW-620 colon 98% | MCF7 breast; 10 µM unless noted 100% | HCT-116 colon 99.5% | HCC-2998 colon 91.8% | KM12 colon 94%

O=C1OC(C(O)C(O)CO)C(O)=C1O (centres undefined)
inactive: BT-549 breast 106% | MDA-MB-435 melanoma 114% and 109% | SW-620 colon 117% and 105% | MCF7 breast; 10 µM unless noted 98.9% and 97.4% | HCT-116 colon 100% and 92.8% | KM12 colon 109% and 103%
-23.7% (active) and 98.9% (inactive): HCC-2998 colon

Cl
inactive: BT-549 breast 112% | MDA-MB-435 melanoma 101% | SW-620 colon 100% | MCF7 breast; 10 µM unless noted 109% | HCT-116 colon 104% | HCC-2998 colon 108% | KM12 colon 112%

CN(C)CC1CCCCCC(CN(C)C)C1=O (centres undefined)
inactive: BT-549 breast 95% | MDA-MB-435 melanoma 81.2% | MCF7 breast; 10 µM unless noted 24.7% | HCC-2998 colon 117% | KM12 colon 102%
active: SW-620 colon -64.3% | HCT-116 colon -35.5%

Nc1cc(N)c(N)cc1N
active: MDA-MB-435 melanoma -73.8% | SW-620 colon 7.1% | MCF7 breast; 10 µM unless noted -49.2% | HCT-116 colon 0.84%
inactive: BT-549 breast 85.4% | HCC-2998 colon 101% | KM12 colon 80.1%

O=c1[nH]cnc2c1ncn2C1OC(CO)C(O)C1O (centres undefined)
inactive: BT-549 breast 103% and 123% and 109% | MDA-MB-435 melanoma 121% and 98.7% and 90.2% | SW-620 colon 107% and 113% and 89.7% | MCF7 breast; 10 µM unless noted 100% and 96.8% and 95.6% | HCT-116 colon 102% and 116% and 92.9% | HCC-2998 colon 102% and 113% and 127% | KM12 colon 111% and 109%

O=C1CSC2=NCCN12
inactive: BT-549 breast 131% | MDA-MB-435 melanoma 71.5% and 70.6% | SW-620 colon 92% and 93.4% | MCF7 breast; 10 µM unless noted 92.7% and 81.6% | HCT-116 colon 82.7% and 63.8% | HCC-2998 colon 96.9% and 107% | KM12 colon 89.8% and 123%

NC1CCC(C(=O)O)CC1 (centres undefined)
inactive: MDA-MB-435 melanoma 106% | SW-620 colon 93.7% and 100% | MCF7 breast; 10 µM unless noted 96% and 95.2% | HCT-116 colon 94.9% and 99.3% | HCC-2998 colon 111% and 100% | KM12 colon 107% and 108%

Cn1cnc([N+](=O)[O-])c1Sc1ncn[nH]1
inactive: BT-549 breast 101% | MDA-MB-435 melanoma 101% | SW-620 colon 106% | MCF7 breast; 10 µM unless noted 102% | HCT-116 colon 101% | KM12 colon 107%

NC(Cc1c[nH]c2ccccc12)C(=O)O (centres undefined)
inactive: BT-549 breast 113% and 102% | MDA-MB-435 melanoma 98.9% and 105% | SW-620 colon 111% and 95.9% | MCF7 breast; 10 µM unless noted 105% and 98.5% | HCT-116 colon 91.4% and 86.7% | HCC-2998 colon 103% and 101% | KM12 colon 108% and 109%

O=C1OC(c2ccccc2)=N/C1=C\c1ccccc1
inactive: BT-549 breast 96.3% | MDA-MB-435 melanoma 109% | SW-620 colon 101% | MCF7 breast; 10 µM unless noted 98.4% | HCT-116 colon 102% | HCC-2998 colon 96.6% | KM12 colon 108%

NN1CCOC(c2ccccc2)C1 (centres undefined)
inactive: BT-549 breast 102% | MDA-MB-435 melanoma 106% | SW-620 colon 98% | MCF7 breast; 10 µM unless noted 91.8% | HCT-116 colon 91.2% | HCC-2998 colon 107% | KM12 colon 101%

Cc1ccc(=O)[nH]n1
inactive: BT-549 breast 112% and 113% | MDA-MB-435 melanoma 113% | SW-620 colon 102% and 103% | MCF7 breast; 10 µM unless noted 101% and 96.2% | HCT-116 colon 107% | HCC-2998 colon 98.2% and 107% | KM12 colon 103% and 101%
